Calb FLC = C. albicans growth modulation with fluconazole | C. albicans CaCi-2 (fluconazole-resistant clinical isolate) + fluconazole, Alamar Blue growth, 48 h | 0.57% of 300,000 active | growth inhibition, % (no concentration beside the values);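 active = growth inhibition above about 58% in most replicates, limit read from the data, passing the limit was not always enough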;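 also: all wells also contain fluconazole at 8 µg/ml as a sub-toxic cotreatment; 0% = median of DMSO wells and 100% = median of geldanamycin control wells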
PolyA inhibitor = yeast polyadenylation inhibition. activity score, % at 12 µM. 0.02% of 300,000 active. S. cerevisiae SKY197-pL101 polyadenylation reporter, beta-gal luminescence; efflux-impaired pdr1/pdr3 knockout yeast; score 100 = 6 SD above DMSO;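 active = lowest replicate activity score at least 50, where 100 means six control SD above control mean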;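 also: yeast exposed to compound for 9 h at 30 °C; higher score means more reporter readthrough which indicates perturbed polyadenylation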
Platelet DG rel = modulates dense granule release in human platelets | human platelet-rich plasma, SFLLRN dense granule ATP release, luminescence | inhibition, %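 (compounds screened at 7.5 µM in platelet-rich plasma)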 | 0.22% of 300,000 active | AID 1663;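 active = mean replicate score, as percent of positive control, at or above 50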
SKKanGAS inh = blocks kanamycin growth of S. pyogenes SKKanGAS strain; BacTiter-Glo, 6 h; 1.3% of 300,000 active; inhibition, % at 7.5 µM;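 active = mean replicate score, as percent of positive control median, at least 50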;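 also: strain carries kanamycin resistance gene driven by streptokinase promoter and grows in 40 µg/ml kanamycin; loss of luminescence reflects streptokinase promoter inhibition or plain growth inhibition; 0% = median of DMSO wells and 100% = positive control at its reference dose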
Yeast superoxide = yeast age-related superoxide inhibition as caloric restriction mimetic; S. cerevisiae aged cells, superoxide DHE fluorescence; hits give low values; superoxide response (% of plate mean), % at 10 µM; 0.18% of 330,000 active; AID 2690;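 active = superoxide response under a set limit, about three screen SD below normal, cut at about 65% in these data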;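 also: yeast aged for seven days with compound at 30 °C before DHE staining; 100% = average MFI of all compound-treated wells on the plate with controls excluded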
The depositor's hits bear a star; ? = inconclusive; . = not tested or not shown. Most compounds without a hit are left out; they make up all but 2% or so of the library.

SMILES	Calb FLC	PolyA inhibitor	Platelet DG rel	SKKanGAS inh	Yeast superoxide
O=C(CN1CCN(c2ccccn2)CC1)Nc1ccc(OCc2ccccc2)cc1	-21	14	10	5	107
COc1cc(Nc2nc3ccccc3nc2NS(=O)(=O)c2ccc([N+](=O)[O-])cc2)cc(OC)c1OC	.	-7	-1	24	110
CCCCCCSc1cc(-c2nc3cc(C)ccn3c2NC2CCCCC2)ccc1OC	-2	17	-6	33	104
O=C(Nc1ccc(O)c(-c2nc3ccccc3o2)c1)C1(c2ccc(Br)cc2)CCCC1	-5	-2	17	7	95
Nc1nc(-c2ccccc2)c(N=Nc2cccc3ccccc23)s1	14	-22	7	57*	100
CN1CCN(C2Cc3cc(F)ccc3Sc3ccc(Cl)cc32)CC1 (stereo unspecified)	42	11	5	4	96
Cc1ccc(S(=O)(=O)Nc2c(NC3CCCCC3)c3ccccc3oc2=O)c(C)c1	27	3	3	-2	110
CN(C)c1ccc(/C=N/Nc2nncc3ccccc23)cc1	2	-3	54*	10	100
O=c1c2ccccc2oc2c1oc1ccccc12	.	.	.	.	93
Cc1cc(S(=O)(=O)NCCCN2CCOCC2)c(C)cc1Cl	7	4	-4	11	86
CCn1c(C)nc2cc(C(=O)N/N=C/c3cccc(OC)c3O)ccc21	108*	-1	1	8	74
CC(C)(C)c1cc(C(=O)NNc2cc(C(F)(F)F)ccc2Cl)n(Cc2ccccc2)n1	-8	-3	0	99*	92
Cc1cccc(NC(=O)CN2C(=O)S/C(=C\c3ccc(-c4cccc(C(=O)O)c4C)o3)C2=O)c1	-7	-2	2	?	103
CCOC(=O)c1sc(NC(=O)CN2CCN(c3ccccc3)CC2)nc1C	31	3	5	7	99
COC(=O)c1c(NC(C)=O)sc2c1CCCC2	-3	-21	2	-2	89
CC(=O)c1cccc(N2C(=O)CC(N3CCN(S(=O)(=O)c4ccccc4F)CC3)C2=O)c1 (stereo unspecified)	.	.	.	.	84
O=C(NNc1ccc(O)cc1)c1ccc(Br)cc1	95*	0	-11	1	88
Cc1ccc(C2C3=C(CC(C)(C)CC3=O)OC3=C2C(=O)CC(C)(C)C3)cc1	?	10	5	-3	106
COc1ccc(-c2nc3c(-c4ccc(F)cc4)cnn3cc2C)cc1F	6	-7	-1	-15	104
O=C(Nc1cccc(-c2cn3c(n2)SCC3)c1)c1ccc(Br)o1	121*	.	.	.	136
Nc1nc(Nc2ccccc2)nc2ccccc12	4	16	59*	5	107
O=C(CN1c2ccccc2Sc2ccccc21)NNC(=S)Nc1ccc(Cl)cc1Cl	-5	-3	-24	111*	107
O=C(Nc1nnc(-c2ccccc2Cl)o1)c1ccc(S(=O)(=O)N2CCCCCC2)cc1	1	6	-2	107*	106
COc1cc(C(=O)N/N=C/c2ccc(OC(=O)c3cccc(C)c3)cc2)ccc1O	60	14	1	52*	88
COc1ccc(CCNC(=O)c2ccc3c(c2)SC2=NS(=O)(=O)CCN23)cc1	7	3	77*	-12	99
SMILES	Calb FLC	PolyA inhibitor	Platelet DG rel	SKKanGAS inh	Yeast superoxide
C=C1CCC2C(C)(C)[C@@H](O)CC[C@@]2(C)[C@@H]1COc1ccc2ccc(=O)oc2c1 (stereo partly specified)	7	-10	3	52*	93
COc1cccc(-n2nnnc2S(C)(=O)=O)c1	105*	-51	5	1	117
COc1ccc(C(=O)Nc2ccccc2C(=O)N/N=C/c2ccccn2)cc1OC	-2	-9	56*	-14	99
O=C(Nc1ccccc1)c1ccn[nH]1	-2	12	11	9	101
COc1cc(-c2nnc(SCC(=O)OC3CCCCC3)o2)cc(OC)c1OC	-5	-15	9	3	112
Cc1nn(Cc2ccccc2)c(C)c1C(=O)N1CCN(S(=O)(=O)/C=C/c2ccccc2)CC1	.	.	.	.	85
Cc1cccc(OCC(O)Cn2c(N3CCCCC3)nc3c2c(=O)n(C)c(=O)n3C)c1 (stereo unspecified)	4	2	-5	-2	103
C/C(=N\NC(=O)c1cc2ccccc2cc1O)c1ccccn1	100*	12	40	102*	107

Screening results: PubChem BioAssay, several laboratories
